PubChem BioAssay (NCI)
Compounds without any hit were thinned out: in the full panel of roughly 83,000, 20% have a hit.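 For each line, cells grew in 96-well plates with the test compound present at a single concentration for 48 hours.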 A number with no mark means an inactive call. Calls of active or inactive are those of the source. How the source made its calls: active means growth percent below 10; inactive means the rest.

test system: HOP-92 NSCLC; experiment: NCI-60 one-dose screen, 48 h (100 = growth as untreated, 0 = no growth, -100 = all killed); settings: 10 µM unless noted

Row | SMILES | growth
1 | O=C(CCl)c1ccc([N+](=O)[O-])o1 | -56% (active)
2 | CCCCCSC1C2C(=O)C(Br)=CC13CCNc1c(O)c4c5c(c13)=[N+]2CCC=5C=N4 (stereo not drawn) | -56.1% (active)
3 | COc1ccc(C/C(C)=C(\c2ccc(OCCN3CCOCC3)cc2)c2ccc(OC(=O)Cc3ccccc3)cc2)cc1 | -76.7% (active)
4 | Cn1cc(-c2csc(-c3cn(CCCCN4CCCCC4)c4ccc(F)cc34)n2)c2cccnc21 | 51.7%
5 | COc1ccc2c(c1)c(-c1nc(-c3cn(C)c4ncccc34)cs1)cn2CCCCN1CCCCC1 | 50.3%
6 | C[n+]1c(/C=C/c2ccc(N(CCCl)CCCl)cc2)sc2ccccc21 | 61.9%
7 | C=CC[Se]C(=O)c1ccccc1OC(C)=O | 15.2%
8 | CC(=O)OC1CCC2C3CCC4=C/C(=N/OC(=O)c5ccc(N(CCCl)CCCl)cc5)CCC4(C)C3CC(C)C12 (stereo not drawn) | 92.5%
9 | CCCCCCCC[n+]1ccc2ccccc2c1 | 52%
10 | Cn1cccc1C1CC(=O)N(CCC[Se]C#N)C1=O (stereo not drawn) | -40.8% (active)
11 | C[Se]C(=O)c1ccccc1OC(C)=O | 38.4%
12 | O=C1Nc2ccccc2C2c3cccn3-c3ccccc3CN12 (stereo not drawn) | 29.7%
13 | CCOC(=O)[C@@H](C)C[C@H](Cc1ccccc1)NC(=O)c1csc([C@@H](C[C@H](C(C)C)N(C)C(=O)[C@H](CCC(C)C)NC(=O)[C@H]2CCCCN2C)OC(C)=O)n1 | -1.79% (active)
14 | COC(=O)[C@H](C[C@H](Cc1ccccc1)NC(=O)c1csc([C@@H](C[C@H](C(C)C)N(C)C(=O)[C@@H](NC(=O)[C@H]2CCCCN2C)C(C)C)OC(C)=O)n1)NC(=O)OCc1ccccc1 | 28.2% [8.5 µM]
15 | CC1(C)N=C(N)N=C(N)N1c1ccc(OCCCNC(=O)Nc2ccc(S(=O)(=O)F)cc2)c(Cl)c1 | 78.6%
16 | O=C(CN1CCN(C(=O)c2ccco2)CC1)Nc1ccc(Cl)cc1C(=O)c1ccccc1Cl | 73.9%
17 | Cc1cc(N(CCCl)CCCl)ccc1C=Nc1ccccc1-c1ccccc1 | 84.4%

Row | SMILES | growth
18 | Cn1cc(-c2csc(-c3cn(CCN4CCOCC4)c4ccccc34)n2)c2cccnc21 | 48.6%
19 | CCOC(=O)[C@@H](C)C[C@H](Cc1ccccc1)NC(=O)c1csc([C@@H](C[C@H](C(C)C)N(C)C(=O)[C@H](CC)NC(=O)[C@H]2CCCCN2C)OC(C)=O)n1 | 41.5%
20 | ClC1=C(Cl)C(Cl)(C2(Cl)C(Cl)=C(Cl)C(Cl)=C2Cl)C(Cl)=C1Cl | -63.5% (active)
21 | O=C([O][Hg][CH2]C1OCCOC1[CH2][Hg][O]C(=O)c1ccccc1)c1ccccc1 (stereo not drawn) | -88.3% (active)
22 | COc1ccc([As]=[As]c2ccc(OC)c(NCS(=O)(=O)O)c2)cc1NCS(=O)(=O)O (stereo not drawn) | -21.9% (active)
23 | [Cl][Hg][n]1c(-c2ccco2)nc2ccccc21 | 116%
24 | CCC[CH2][Sn]([CH2]CCC)([CH2]CCC)[O]c1ccc(Cl)cc1Cl | -84.9% (active)
25 | NC(CCl)CCl | 109%
26 | CN1CCC(c2c[nH]c3ccccc23)C1 (stereo not drawn) | 92.9%
27 | CCCCCCCCCCCCCCCCCC1OC[C@@H](COC(=O)O[C@@H](C(=O)O[C@H]2C[C@@]3(O)[C@@H](OC(=O)c4ccccc4)[C@@H]4[C@]5(OC(C)=O)CO[C@@H]5C[C@H](O)[C@@]4(C)C(=O)[C@H](OC(C)=O)C(=C2C)C3(C)C)[C@@H](NC(=O)c2ccccc2)c2ccccc2)O1 (stereo partly drawn) | 66.4%
28 | CC1=C([Te]c2ccc(O)cc2)C(=O)c2ccccc2C1=O | -56.5% (active)
29 | O=C1NC(=O)C(=Cc2cn(CCCCCCn3c4ccccc4c(=O)c4ccccc43)c3ccccc23)C(=O)N1 | 96.1%
30 | CC(C)OC(=O)[C@H](C)NP(=O)(Oc1ccccc1)C1CCCN(O)C1=O (stereo partly drawn) | 104%
31 | CCCCCCC(=O)NC1=C(N2CC2)C(=O)C(NC(=O)CCCCCC)=C(N2CC2)C1=O | 65.3%
32 | COc1ccc(/C=C\c2cc(OC)c(OC)c(OC)c2)cc1NS(=O)(=O)c1ccc(Cl)cc1 | 37%
33 | CC[C@H](C)[C@H](NC(=O)[C@H]1CCCCN1C)C(=O)N(C)[C@H](CC(=O)c1nc(C(=O)N[C@@H](Cc2ccccc2)C[C@H](C)C(=O)O)cs1)C(C)C | 49%
